SW480 rerep – inducers of DNA re-replication in SW480 colon cancer cells; actives 1.8% (n = 340,000); Potency, µM (top dose mostly 46.1 µM), inactives show at the top dose re-replication activation, usual class: activators; SW480 DNA re-replication, Hoechst DNA content imaging, 48 h; note: % of control where 0% means no effect; nearly all actives have a fitted effect of over 55% in size
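Cells (250 per well) received 23 nL compound or DMSO by pin tool and were kept 48 hr at 37 C, 5% CO2. Nuclei were then stained with Hoechst for 40 min and scanned for DNA content.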
KB-V1 cytotox – kills drug-selected multidrug resistant KB-V1 cells | Potency, µM (doses to about 46.1 µM), actives largely listed as cytotoxic | KB-V1 MDR cells viability, CellTiter-Glo, 72 h | actives 3.4% (n = 400,000) | AID 1347076; note: % is set by controls: 0 for no effect and ±100 for the full control effect; nearly all actives have a fitted effect of over 60% in size
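In this primary screen, KB-V1 cells overexpressing P-gp are incubated with library compounds (lowest to highest concentration) for 72 h at 37 degrees C before a luminescent ATP viability read.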
PINK1 expr mod – changes PINK1 expression | PINK1 immunofluorescence, high-content cytometry, 24 h | Potency, µM (titrated, usually from 76.6 µM), inactives show at the highest dose activation (PINK1 increase), hits mostly activators | actives 0.2% (n = 410,000) | AID 624263; active = well fitted activation curve with a large enough effect; inconclusive = small, poorly fitted or top-dose-only effect; cell line not stated here; note: % of control where 0% means no effect; nearly all actives have a fitted effect of over 65% in size
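Cells are seeded, rested 12 hours, then given compound at five concentrations or DMSO for 24 hours. After fixation, blocking and antibody staining, PINK1 amount and mitochondrial localization are scored; CCCP serves as control.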
PTAP TSG101 blk – blocks PTAP/TSG101 interaction to inhibit HIV-1 budding. Q99816. Fluorescence polarization, FITC-PTAP peptide / Tsg101 binding. Potency, µM (top dose mostly 115 µM), for inactives: top-dose activity change, negative = inhibition, most hits filed as inhibitors. 340,000 tested, under 10 active. AID 493005; active = well fitted inhibition curve with a large enough effect in the main read-out, with a control signal flat, not every such curve was filed as active; inconclusive = small, poorly fitted or top-dose-only effect, or effect the other way, or a change in a side signal; inactive = no such curve, though single readings can be large or run the other way; note: % of control where 0% means no effect
Target sequence (Q99816 whole entry, looked up): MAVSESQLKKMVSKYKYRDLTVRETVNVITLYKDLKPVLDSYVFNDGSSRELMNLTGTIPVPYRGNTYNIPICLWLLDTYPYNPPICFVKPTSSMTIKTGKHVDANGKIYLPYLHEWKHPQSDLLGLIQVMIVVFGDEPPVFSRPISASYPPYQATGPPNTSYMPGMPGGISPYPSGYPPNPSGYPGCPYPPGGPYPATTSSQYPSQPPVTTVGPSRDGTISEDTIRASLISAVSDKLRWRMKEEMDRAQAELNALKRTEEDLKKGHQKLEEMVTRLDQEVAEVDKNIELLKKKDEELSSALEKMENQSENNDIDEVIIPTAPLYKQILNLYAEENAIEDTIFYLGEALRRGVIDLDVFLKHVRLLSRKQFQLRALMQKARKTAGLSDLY
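Fluorescence polarization binding of Tsg101 binding domain (10 uM final) to FITC-labeled PTAP peptide (50 nM final) in HEPES pH 7.5 buffer with NaCl, Tween 20, EDTA, TCEP. Compounds added before peptide; binding 20 min at RT.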
MCF10A rerep – induces DNA re-replication in MCF 10a normal breast cells | MCF 10A DNA re-replication, Hoechst nuclear intensity, 48 h | Potency, µM (series often up to 46.1 µM), without a hit: at the top dose activity, positive = re-replication, actives largely listed as activators | actives 2.9% (n = 350,000) | AID 624296; note: % of control where 0% means no effect; nearly all actives have a fitted effect of over 50% in size
KB-3-1 cytotox – KB-3-1 parental cell cytotoxicity | KB-3-1 viability, CellTiter-Glo ATP luminescence, 72 h | actives 1.4% (n = 400,000) | Potency, µM (doses to about 46.1 µM), most hits filed as cytotoxic; note: % is set by controls: 0 for no effect and ±100 for the full control effect; nearly all actives have a fitted effect of over 60% in size
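Parental KB-3-1 adenocarcinoma cells in phenol-red-free DMEM with 10% FBS were pin-treated with compounds at several concentrations, incubated 72 h at 37 °C, and viability read by CellTiter-Glo luminescence; concentration-effect curves were fitted after normalization.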
Starred values were filed as active, the others as inactive; i = inactive; u = inconclusive; x = no result given; [ ] = remark or other dose. This is a sample that favours compounds with a hit; in the whole collection about 6.8% have one here. Unless noted, calls come from the whole dose curve; as a rule, active = well fitted curve in the direction sought with a large enough effect; inconclusive = small, poorly fitted or top-dose-only effect, or another doubt; inactive = no such curve, though single readings can be large; an effect the other way counts as inactive or inconclusive. Potency is the fitted concentration of half-maximal effect.

SMILES | SW480 rerep | KB-V1 cytotox | PINK1 expr mod | PTAP TSG101 blk | MCF10A rerep | KB-3-1 cytotox
CC(C)Oc1ccccc1C1CC(=O)Nc2cc3c(cc21)OCCO3 (stereo not drawn) | 1.6µM* | u | 16%[38.3 µM] | -1% | u | u
CCOc1ccccc1NC(=O)C1CCCCN1S(=O)(=O)c1ccccc1 (stereo not drawn) | 12% | 8.2µM* | 2% | -2% | 14% | u
CCc1nc2ccccc2c(C(=O)OCC(=O)C(C)(C)C)c1C | -1% | u | 2% | -1% | 18% | i
COc1ccc(CNCCC(c2ccc(OC)cc2)c2ccccc2OC)cc1 (stereo not drawn) | u | u | -1% | 0% | u | u
Cc1sc2c(c1C)c(=O)n(-c1cccc(C(F)(F)F)c1)c(=O)n2Cc1ccc(F)cc1 | x | i | 4% | x | x | i
Cc1cc(OCc2cc(C(=O)N3CCC(Oc4cccnc4)CC3)no2)cc(C)c1Cl | 2% | u | 0% | 0% | 21µM* | i
O=C(NCCCn1ccnc1)c1cc2nc(-c3ccc(Br)cc3)cc(C(F)(F)F)n2n1 | u | i | 0% | -12% | 15µM* | i
N#CCOc1ccccc1/C=C/c1nc2ccccc2c(=O)[nH]1 | 13µM* | i | 3% | -10% | 25% | i
CCCCc1c(C)c2ccc(OC)c(/C(C)=N\O)c2oc1=O | -51% | 5.8µM* | 1% | -4% | -2% | u
COCCN(Cc1ccccc1)C(=O)c1ccc2c(=O)n3c(nc2c1)CCC3 | -47% | i | -5% | -3% | 2% | i
CCn1cc(/C=C/c2cc[n+](C)cc2)c2ccccc21 | u | i | 28µM* | u | 16µM* | i
COc1ccc(O)c(CN2CCN(CCCc3ccccc3)C(CCO)C2)c1 (stereo not drawn) | -6% | i | 1% | 0% | 0.23µM* | i
Cc1cccc(N2CCN(C(c3ccccc3)c3nnc(-c4ccccc4F)o3)CC2)c1C (stereo not drawn) | x | i | -1% | x | x | i
CCCC(=O)N1CCN(c2ccc(NC(=S)NC(=O)CC)cc2)CC1 | -6% | 23µM* | -7%[38.3 µM] | -9% | 0% | i
FC(F)(F)c1nc(-c2cccs2)ncc1-c1nnnn1-c1ccc(Cl)cc1 | 6% | 16µM* | 16% | -6% | 6.5µM* | u
O=C(Nc1ccc(F)cc1F)c1cc(S(=O)(=O)N2CCCCC2)c[nH]1 | x | u | 4% | x | x | 18µM*
COc1ccc(CNC(=O)CCCn2c(=O)c3cccn3c3ccc(F)cc32)cc1OC | x | x | 2% | x | x | x
CCCCNC(=O)C[C@@H]1C[C@@]2(C(=O)OCC)CCCC=C2N(CCc2ccc(OC)c(OC)c2)C1=O | x | u | x | x | x | i
O=C(COc1ccccc1F)Nc1ccc2[nH]c(=O)[nH]c2c1 | -5% | 6.5µM* | -1% | -1% | -2% | u
OC1(c2cccnc2)CCN(Cc2ccc3c(c2)CN(Cc2cccc(C(F)(F)F)c2)CCO3)CC1 | x | x | -1% | x | x | x
COCCN(C)C(=O)c1cnn(-c2nccc(-c3cc(OC)ccc3OC)n2)c1C | x | x | 0% | x | x | x
COc1ccc(NC(C)C(=O)N/N=C/c2ccccc2OCc2cccc(Br)c2)cc1 (stereo not drawn) | u | u | 5% | -1% | u | 23µM*
CCC1(C2CCN(C(=O)c3ccc4ccccc4c3)CC2)NC(=O)N(CCc2scnc2C)C1=O (stereo not drawn) | x | x | 1% | x | x | x
Cc1cc(-n2c(SCC(=O)Nc3ccc(Br)cc3)nc3n[nH]c(C)c3c2=N)ccc1Cl | 18µM* | i | 0% | 0% | 3.3µM* | u
CCN(CC)c1ccc2cc(C(N)=O)c(=N)oc2c1 | u | u | u | u | 18µM* | i
C#CCOCCOCCOCCNc1nc(N2CCN(C(=O)CCCCCCCCCCNC(=O)Cn3cc(C[C@@H](C)O)nn3)CC2)nc(N2CCN(C(=O)CCCCCCCCCCNC(=O)[C@@H]([C@H](C)CC)n3cc(CCCCCN)nn3)CC2)n1 | u | i | -2% | 6% | u | 23µM*
O=C(NC(=S)Nc1ccccc1)c1ccc(Br)o1 | 12% | i | 5% | -4% | 5% | i
O=C(CCCN1C(=O)/C(=C/c2cccc(Br)c2)SC1=S)N1CCOCC1 | 5% | u | 6% | 3% | 20% | u
